SENP7 inh: blocks the human protease SENP7; Q9BQF6; 330,000 compounds, 1.5% hits; AID 434973; recombinant SENP7, Z-RLRGG-aminoluciferin luminescence, 40 min; inhibition, % at 5 µM;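 active means inhibition above about 50% at the single test dose, limit read from the data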
Target sequence (Q9BQF6 706-1050 limits assumed): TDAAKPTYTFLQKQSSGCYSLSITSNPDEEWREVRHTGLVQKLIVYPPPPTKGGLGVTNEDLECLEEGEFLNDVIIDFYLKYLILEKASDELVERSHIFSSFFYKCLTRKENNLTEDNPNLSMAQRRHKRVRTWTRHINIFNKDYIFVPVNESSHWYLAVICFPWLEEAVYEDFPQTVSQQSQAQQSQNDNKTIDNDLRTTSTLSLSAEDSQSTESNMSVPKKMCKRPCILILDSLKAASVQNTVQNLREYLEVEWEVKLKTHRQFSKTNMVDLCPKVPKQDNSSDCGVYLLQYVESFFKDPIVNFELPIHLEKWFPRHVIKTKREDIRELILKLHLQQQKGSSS
HSP90 refold inh: HSP90 refolding inhibition in rabbit reticulocyte lysate; 290,000 compounds, 0.91% hits; AID 1789; luciferase refolding luminescence, 3 h; inhibition, % at 5.6 µM;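 active means inhibition above the screen-wide mean plus 3 SD, computed separately per campaign, cut at about 16% in these data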;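 further: inhibitors lower the luminescence because luciferase stays unfolded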
SENP8 block-1: SENP8 (human) protease inhibition; Q96LD8; recombinant SENP8, Nedd8 substrate fluorescence; inhibition, % at 20 µM; 360,000 compounds, 0.64% hits; AID 602440; in the data active means inhibition mostly above about 40%, no sharp cut-off; inactive means mostly below about 27%
SENP8 block-2: SENP8 protease inhibition | Q96LD8 | purified SENP8, Z-RLRGG-aminoluciferin cleavage, luminescence | inhibition, % at 10 µM | 330,000 compounds, 1.2% hits | AID 2540; in the data active means inhibition above about 50%
SENP6 inh: inhibitors of human SENP6 protease | Recombinant SENP6 catalytic domain, aminoluciferin luminescence | inhibition, % at 10 µM | 330,000 compounds, 1.8% hits | AID 2599;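 active means inhibition above about 50% at the single tested dose, limit read from the data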
Platelet DG rel: modulates dense granule release in human platelets | human platelet-rich plasma, SFLLRN dense granule ATP release, luminescence | inhibition, %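 (compounds screened at 7.5 µM in platelet-rich plasma)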 | AID 1663 | 300,000 compounds, 0.22% hits;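 active means mean replicate score, as percent of positive control, at or above 50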
HSP90 confirm: HSP90 inhibition, confirmation assay. shares compounds with HSP90 refold inh. rabbit reticulocyte lysate, luciferase refolding luminescence, 3 h. inhibition, % at 5.9 µM. 2,300 compounds, 64% hits; in the data active means inhibition above about 18%
luciferase ctr: counter-screen for HSP90 inhibitors: inhibitors of firefly luciferase. shares compounds with HSP90 refold inh. purified native firefly luciferase, luminescence. inhibition, % at 5.9 µM. 2,300 compounds, 48% hits. AID 1847;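 active means inhibition above the mean inhibition of all tested sample wells plus 3 SD, cut at about 10% in these data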
SENP8 confirm: human SENP8 inhibition, confirmed; 6,200 compounds, 40% hits; AID 488912; shares compounds with SENP7 inh; inhibition, % at 12.5 µM; Recombinant SENP8, Z-RLRGG-aminoluciferin luminescence, 60 min;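 active means mean inhibition across replicates above about 50%, limit read from the data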
SENP6 confirm: confirmation of human SENP6 protease inhibitors; 6,200 compounds, 58% hits; recombinant SENP6, Z-RLRGG-aminoluciferin luminescence; inhibition, % at 12.5 µM; shares compounds with SENP7 inh; AID 488915
SENP7 confirm: human SENP7 inhibition, confirmed | recombinant SENP7, Z-RLRGG-aminoluciferin luminescence, 40 min | shares compounds with SENP7 inh | inhibition, % at 12.5 µM | 6,200 compounds, 69% hits | AID 488917
Casp3 select: selectivity test for SENP inhibitors: human caspase-3 inhibition; purified caspase-3, Z-DEVD-aminoluciferin luminescence, 60 min; AID 488918; 6,200 compounds, 60% hits; inhibition, % at 12.5 µM; shares compounds with SENP7 inh;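 active means mean inhibition above about 50%, limit read from the data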
Target sequence (P42574 28-227 limits assumed): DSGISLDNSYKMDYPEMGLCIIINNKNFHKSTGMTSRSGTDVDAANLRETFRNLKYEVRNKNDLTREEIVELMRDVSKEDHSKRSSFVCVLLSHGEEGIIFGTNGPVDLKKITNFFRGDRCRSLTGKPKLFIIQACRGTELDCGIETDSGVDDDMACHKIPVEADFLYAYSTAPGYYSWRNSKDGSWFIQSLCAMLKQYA
SENP luc ctr: interferes with luciferase luminescence in SENP counter-screen | AID 488919 | inhibition, % at 12.5 µM | 6,200 compounds, 39% hits | Pre-incubated SENP8/Z-RLRGG-aminoluciferin, luciferase luminescence interference | shares compounds with SENP7 inh;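 active means mean inhibition above about 50% when retested at one dose, limit read from the data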
A number is an active result; . = inactive; ? = inconclusive; / = no result shown. Only some compounds are listed: those with a hit (about 2.8% of all), similar ones and a draw of the others.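 How the source made its calls, unless noted: active means mean inhibition above about 50% in the one-dose retest (limit read from the data); inactive means the rest.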

SMILES	SENP7 inh	HSP90 refold inh	SENP8 block-1	SENP8 block-2	SENP6 inh	Platelet DG rel	HSP90 confirm	luciferase ctr	SENP8 confirm	SENP6 confirm	SENP7 confirm	Casp3 select	SENP luc ctr
Cc1ccc2nc(NC(=O)c3cccs3)sc2c1	98.2	18.8	.	88.7	91.6	/	40.1	37.9	.	89.2	92.1	74.5	.
CNC(=O)c1ccc(-c2nc(-c3ccccc3)cs2)cc1	.	.	.	.	.	.	/	/	/	/	/	/	/
COC(=O)c1ccccc1NC(=O)CNc1ccc(F)c(S(=O)(=O)N2CCOCC2)c1	.	/	.	.	.	/	/	/	/	/	/	/	/
CC1CCN(c2ccc(/C=C(\C#N)c3nn(-c4ccccc4)c(N)c3C#N)cc2[N+](=O)[O-])CC1	.	.	.	.	.	.	/	/	/	/	/	/	/
c1ccc(-c2cn3c4c(sc3n2)CCCC4)cc1	.	33.4	.	95.5	96.6	.	82.8	80.3	89.7	94.8	102.6	94.9	.
O=C(Nc1nc2ccccc2[nH]1)c1ccc(F)cc1	93	35	.	79	94	.	57	44	78	84	98	94	52
O=C(COC(=O)c1ccccn1)Nc1ncc(C(F)(F)F)cc1Cl	.	.	.	.	.	.	/	/	/	/	/	/	/
O=C(O)c1ccc(N=Nc2c(O)ccc3ncccc23)cc1	100.4	53.5	.	96.9	96.7	.	53.7	19.7	98.6	99.2	102.3	89.1	61.7
O=C(NCC(=O)N1CCN(C(=O)c2ccco2)CC1)c1ccc(Br)cc1	.	.	.	.	.	.	/	/	/	/	/	/	/
Cc1ccc(N2C(=O)N(CC(=O)N3c4ccccc4CC3C)C(=O)C2C)cc1 (stereo unspecified)	.	/	.	.	.	/	/	/	/	/	/	/	/
Cc1cccc(NC(=O)c2ccc3c(c2)OCCO3)c1	92	34	.	85	86	?	48	36	.	93	101	94	90
COc1ccc(/C(C)=N/NC(=O)CNC(=O)/C=C\c2ccccc2)c(OC)c1	.	.	.	.	.	.	/	/	/	/	/	/	/
Cc1cc(C)c2nc(NC(=O)c3ccco3)sc2c1	80.2	18.3	.	80.2	76.5	.	38.8	33.0	.	72.9	91.7	60.7	.
Cc1ccc2nc(-c3cccc(N)c3)[nH]c2c1	95.7	17.8	.	88.2	93.5	.	45.3	32.5	.	91.4	100.8	95.4	92.7
O=C1CCC[C@@H]2[C@@H](Cc3ccccc3)[C@H](N3CCN(c4ccccc4)CC3)C[C@@H]3CCN1[C@@H]32	/	/	.	/	/	/	/	/	/	/	/	/	/
O=S1(=O)CCOC[C@H](c2ccccc2)N1Cc1cccc(Cl)c1	.	.	.	.	.	.	/	/	/	/	/	/	/
COc1ccccc1NS(=O)(=O)c1cccc(C(=O)NCC(c2ccco2)N(C)C)c1 (stereo unspecified)	.	/	.	.	.	.	/	/	/	/	/	/	/
Cc1csc(=O)n1CCC(=O)OCC(=O)NNC(=O)c1ccc(Cl)cc1	.	/	.	.	.	/	/	/	/	/	/	/	/
COc1ccc2[nH]c(C(=O)Nc3cccc(C)n3)cc2c1	85.6	23.2	.	85.5	91.0	.	29.8	19.1	91.7	92.1	100.5	91.9	58.5
CCOc1ccc(C(=O)/C=C/c2ccc(SC)cc2)cc1	.	.	.	.	.	.	/	/	/	/	/	/	/
N/C(=N\OC(=O)c1ccc([N+](=O)[O-])cc1Cl)c1ccccn1	95.4	66.5	.	90.7	95.5	.	60.6	89.7	82.5	96.1	102.5	97.4	.
COc1cccc(C(=O)O/N=C(\N)c2ccccn2)c1	98	67	.	95	97	?	85	91	97	98	102	98	98
CC(C)C(=O)Nc1ccc2nn(-c3ccc(F)cc3)nc2c1	85.0	24.6	.	53.1	71.3	.	27.6	19.8	.	.	65.6	.	.
CC(C)(C)c1ccc(/C=N/Nc2ccc(C(=O)O)cc2)cc1	99	58	.	96	100	.	86	83	100	101	104	94	99
COc1ccc(-c2nn(-c3ccccc3)cc2C=O)cc1[N+](=O)[O-]	.	.	.	.	.	.	/	/	/	/	/	/	/
SMILES	SENP7 inh	HSP90 refold inh	SENP8 block-1	SENP8 block-2	SENP6 inh	Platelet DG rel	HSP90 confirm	luciferase ctr	SENP8 confirm	SENP6 confirm	SENP7 confirm	Casp3 select	SENP luc ctr
CN(C)c1ccc(/C=N/Nc2cccc(C(=O)O)c2)cc1	.	76	.	96	99	.	97	94	98	102	104	100	100
CC[N+](CC)=N/N=C1\C=CC[N+]([O-])=C1	/	/	.	/	/	/	/	/	/	/	/	/	/
Clc1ccc(-c2nnc(NC3=NCCCCC3)o2)cc1	88	45	.	80	73	.	71	68	.	.	57	.	.
Cc1ccc(C(=O)Nc2ccc3c(c2)OCCO3)c(C)c1	89	65	.	81	91	.	82	77	88	88	97	93	87
CCOc1c(C)cc(S(=O)(=O)NCc2ccccn2)c(C)c1C	.	.	.	.	.	.	/	/	/	/	/	/	/
Cc1ccc(NS(=O)(=O)c2ccc(C(=O)Nc3nncs3)cc2)cc1	.	/	.	.	.	/	/	/	/	/	/	/	/
CCc1ccc(N(CC(=O)NC2CCCC2)C(=O)CCC(=O)Nc2ccccn2)cc1	.	.	.	.	.	.	/	/	/	/	/	/	/
CS(=O)(=O)c1ccc2nc(NC(=O)c3cccs3)sc2c1	88.6	18.4	.	83.7	90.5	/	36.7	23.0	.	78.6	95.0	88.2	59.8
CCc1ccc(C2CC(c3ccco3)=NN2S(C)(=O)=O)cc1 (stereo unspecified)	92.4	18.1	.	89.2	93.6	.	21.7	12.9	96.3	96.9	101.7	95.8	92.5
COc1ccc(NC(=O)C2Cc3c(-c4cccc(F)c4)ccnc3O2)cc1OC (stereo unspecified)	/	/	.	/	/	/	/	/	/	/	/	/	/
O=C(Nc1nc2ccccc2[nH]1)c1ccc(OC(F)F)cc1	95.9	36.6	.	89.3	94.8	.	58.4	53.2	81.2	93.4	100.9	94.9	61.8
O=C(COC(=O)c1cccc(OC(F)F)c1)Nc1ncccn1	.	/	.	.	.	/	/	/	/	/	/	/	/
Cc1ccc2oc(-c3cccc(N)c3)nc2c1	98.1	33.3	.	93.9	96.9	.	43.2	38.3	.	96.6	102.5	94.2	58.5
